Results taken from PubChem BioAssay.
Active and inactive are the calls of the source.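 How the source made its calls: active means thallium flux through the channel raised or lowered by more than 3 SD from vehicle-only wells, actives on both sides; inactive means the rest.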

Key:
Experiment in all cases: modulators of BK channel variants, profiling panel, selectivity assay, cell-based, U2OS BacMam, thallium flux, beta subunits (AID 1259406);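 further: initial slope of Thallos dye fluorescence rise after thallium is added; log ratio against the mean of 0.3% DMSO vehicle wells on the same plate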
F380Y/beta2Delta = settings: at 30 µM
F380Y/beta4 = settings: at 30 µM
[1] = molecular target: Calcium-activated potassium channel subunit alpha-1 (Homo sapiens) + Leucine-rich repeat-containing protein 26 (Homo sapiens) (UniProt Q12791+Q2I0M4); settings: F380Y/Slo1WT/gamma1, at 30 µM
R275C = settings: at 30 µM
R275C/beta1 = settings: at 30 µM
R275C/beta2Delta = settings: at 30 µM
R275C/beta4 = settings: at 30 µM
R275C/Slo1WT/beta2 = settings: at 30 µM

Measured: log fold change Tl+ flux

Calcium-activated potassium channel subunit alpha-1 (Homo sapiens) + Leucine-rich repeat-containing protein 26 (Homo sapiens), sequence (Q2I0M4 whole entry, looked up, one chain of several): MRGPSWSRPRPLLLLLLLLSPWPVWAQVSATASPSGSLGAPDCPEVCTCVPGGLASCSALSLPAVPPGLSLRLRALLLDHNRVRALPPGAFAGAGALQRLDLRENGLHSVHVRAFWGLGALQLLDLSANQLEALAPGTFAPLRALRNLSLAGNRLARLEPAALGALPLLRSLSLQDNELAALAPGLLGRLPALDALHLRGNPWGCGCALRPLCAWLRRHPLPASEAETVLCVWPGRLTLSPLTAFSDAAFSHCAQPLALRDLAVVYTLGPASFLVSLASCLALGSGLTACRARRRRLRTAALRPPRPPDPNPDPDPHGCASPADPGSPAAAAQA

NS(=O)(=O)c1cc(C(=O)O)c(NCc2ccco2)cc1Cl
inactive: F380Y/beta2Delta -0.0211 | F380Y/beta4 0.0269 | [1] -0.028 | R275C -0.0468 | R275C/beta1 -0.0154 | R275C/beta2Delta -0.0184 | R275C/beta4 0.000317 | R275C/Slo1WT/beta2 0.0743

C[C@@H]1C[C@H]2[C@@H]3C[C@H](F)C4=CC(=O)C(Cl)=C[C@]4(C)[C@@]3(F)[C@@H](O)C[C@]2(C)[C@@]1(O)C(=O)CO
inactive: F380Y/beta2Delta -0.0145 | [1] 0.0637 | R275C 0.0158 | R275C/beta2Delta 0.0934 | R275C/Slo1WT/beta2 0.0468
active: F380Y/beta4 0.131 | R275C/beta1 0.354 | R275C/beta4 0.148

CC(C(=O)O)c1ccc(CC2CCCC2=O)cc1 (stereo not given)
inactive: F380Y/beta2Delta -0.0349 | F380Y/beta4 -0.0649 | [1] -0.0398 | R275C -0.0259 | R275C/beta1 0.00328 | R275C/beta2Delta 0.0267 | R275C/beta4 -0.000172 | R275C/Slo1WT/beta2 0.00782

COc1ccccc1N1CCN(CC(O)COc2cccc3ccccc23)CC1 (stereo not given)
active: F380Y/beta4 -0.114 | R275C/beta1 0.198 | R275C/beta4 0.167
inactive: F380Y/beta2Delta -0.0539 | [1] 0.00615 | R275C -0.067 | R275C/beta2Delta -0.0952 | R275C/Slo1WT/beta2 -0.0505

Cc1cnc(NC(=O)C2=C(O)c3ccccc3S(=O)(=O)N2C)s1
inactive: F380Y/beta2Delta 0.0267 | F380Y/beta4 0.0475 | [1] 0.0367 | R275C -0.0331 | R275C/beta1 0.00607 | R275C/beta2Delta 0.00306 | R275C/beta4 0.00145 | R275C/Slo1WT/beta2 0.0334

NC1CCN(c2nc3c(cc2F)c(=O)c(C(=O)O)cn3-c2ccc(F)cc2F)C1 (stereo not given)
inactive: F380Y/beta2Delta -0.101 | F380Y/beta4 0.00828 | [1] 0.0186 | R275C -0.0155 | R275C/beta1 -0.00647 | R275C/beta2Delta -0.0395 | R275C/beta4 -0.0109 | R275C/Slo1WT/beta2 0.0163

COc1ccc2nc(S(=O)Cc3ncc(C)c(OC)c3C)[nH]c2c1 (stereo not given)
inactive: F380Y/beta2Delta 0.0168 | F380Y/beta4 0.00709 | [1] 0.0324 | R275C 0.00389 | R275C/beta1 0.0492 | R275C/beta2Delta 0.00389 | R275C/beta4 0.0199 | R275C/Slo1WT/beta2 0.0436

COc1cc(C)nc(-n2nc(C)cc2OC)n1
inactive: F380Y/beta2Delta -0.0214 | F380Y/beta4 -0.018 | [1] -0.00579 | R275C 0.031 | R275C/beta1 0.00544 | R275C/beta2Delta 0.0107 | R275C/beta4 -0.0217 | R275C/Slo1WT/beta2 -0.00369

C[C@@H]1CN(CCCn2c3ccccc3c3ccccc32)C[C@H](C)N1
active: F380Y/beta2Delta 0.138 | F380Y/beta4 0.64 | R275C 0.377 | R275C/beta1 0.219 | R275C/beta2Delta 0.146 | R275C/beta4 0.312
inactive: [1] 0.0245 | R275C/Slo1WT/beta2 0.00517

Nc1nc2c(ncn2CCC(CO)CO)c(=O)[nH]1
inactive: F380Y/beta2Delta -0.015 | F380Y/beta4 -0.0159 | [1] -0.013 | R275C 0.00432 | R275C/beta1 0.00335 | R275C/beta2Delta 0.0147 | R275C/beta4 -0.0144 | R275C/Slo1WT/beta2 -0.0115

Cc1nc2n(c(=O)c1CCN1CCC(c3noc4cc(F)ccc34)CC1)CCCC2
active: R275C -0.134
inactive: F380Y/beta2Delta -0.0407 | F380Y/beta4 -0.0446 | [1] -0.0848 | R275C/beta1 -0.00526 | R275C/beta2Delta -0.0361 | R275C/beta4 -0.0132 | R275C/Slo1WT/beta2 0.0103

O=C1Nc2ccc(Cl)cc2[C@@](C#CC2CC2)(C(F)(F)F)O1
active: R275C -0.166 | R275C/beta1 0.275 | R275C/beta2Delta 0.119 | R275C/beta4 0.11
inactive: F380Y/beta2Delta 0.0472 | F380Y/beta4 0.0723 | [1] 0.0446 | R275C/Slo1WT/beta2 -0.0224

Cc1cccc(C)c1NC(=O)C(C)N (stereo not given)
inactive: F380Y/beta2Delta 0.0308 | F380Y/beta4 0.00908 | [1] -0.00222 | R275C 0.0212 | R275C/beta1 -0.0204 | R275C/beta2Delta -0.0462 | R275C/beta4 -0.0241
active: R275C/Slo1WT/beta2 0.0922

Nc1nc(N)nc(-c2cc(Cl)ccc2Cl)n1
inactive: F380Y/beta2Delta -0.0416 | F380Y/beta4 -0.00342 | [1] -0.0223 | R275C -0.0835 | R275C/beta1 -0.0137 | R275C/beta2Delta -0.0163 | R275C/beta4 -0.0246 | R275C/Slo1WT/beta2 -0.0527

COc1cc(C)c(Cc2cnc(N)nc2N)cc1OC
inactive: F380Y/beta2Delta 0.0137 | F380Y/beta4 0.0281 | [1] 0.0784 | R275C -0.0521 | R275C/beta1 0.0546 | R275C/beta2Delta 0.0143 | R275C/beta4 0.00157 | R275C/Slo1WT/beta2 0.0258

CCc1c(C)[nH]c2c1C(=O)C(CN1CCOCC1)CC2 (stereo not given)
inactive: F380Y/beta2Delta 0.0445 | F380Y/beta4 -0.00138 | [1] -0.0511 | R275C 0.0162 | R275C/beta1 -0.0312 | R275C/beta2Delta 0.0494 | R275C/beta4 -0.0175 | R275C/Slo1WT/beta2 0.00393

CN(Cc1cnc2nc(N)nc(N)c2n1)c1ccc(C(=O)N[C@@H](CCC(=O)O)C(=O)O)cc1
inactive: F380Y/beta2Delta -0.018 | [1] 0.0152 | R275C 0.0652 | R275C/beta1 -0.0323 | R275C/beta2Delta 0.0014

CC(C)(O)c1ccccc1CC[C@@H](SCC1(CC(=O)O)CC1)c1cccc(/C=C/c2ccc3ccc(Cl)cc3n2)c1
active: F380Y/beta2Delta 0.312 | F380Y/beta4 0.64 | [1] 0.354 | R275C 0.131 | R275C/beta1 0.782 | R275C/beta2Delta 0.293 | R275C/beta4 0.977 | R275C/Slo1WT/beta2 0.13

O=C1N(c2ccccc2)c2ccccc2C1(Cc1ccncc1)Cc1ccncc1
inactive: F380Y/beta2Delta -0.0915 | F380Y/beta4 -0.0921 | [1] -0.0557 | R275C -0.00568 | R275C/beta1 0.0135 | R275C/beta2Delta 0.00649 | R275C/beta4 -0.0197 | R275C/Slo1WT/beta2 -0.0252

Cc1ccc(NC(=O)c2ccc(CN3CCN(C)CC3)cc2)cc1Nc1nccc(-c2cccnc2)n1
inactive: F380Y/beta2Delta 0.0732 | [1] -0.0387 | R275C -0.00147 | R275C/beta1 0.00665 | R275C/beta2Delta 0.0291

CC(C)c1ccc2oc3nc(N)c(C(=O)O)cc3c(=O)c2c1
inactive: F380Y/beta2Delta 0.00122 | F380Y/beta4 0.0364 | [1] 0.0473 | R275C -0.0223 | R275C/beta1 -0.0119 | R275C/beta2Delta 0.0807 | R275C/beta4 -0.00203 | R275C/Slo1WT/beta2 0.0208

COc1ccc(CC2c3cc(OC)c(OC)cc3CC[N+]2(C)CCC(=O)OCCCCCOC(=O)CC[N+]2(C)CCc3cc(OC)c(OC)cc3C2Cc2ccc(OC)c(OC)c2)cc1OC (stereo not given)
inactive: F380Y/beta2Delta -0.00992 | [1] -0.0136 | R275C -0.0147 | R275C/beta1 0.0284 | R275C/beta2Delta -0.0198

Brc1c(NC2=NCCN2)ccc2nccnc12
inactive: F380Y/beta2Delta -0.06 | F380Y/beta4 -0.0578 | [1] -0.0163 | R275C -0.0123 | R275C/beta1 0.0524 | R275C/beta2Delta -0.0061 | R275C/beta4 0.0292 | R275C/Slo1WT/beta2 0.0556

CC(C)c1nc(CN(C)C(=O)N[C@H](C(=O)N[C@@H](Cc2ccccc2)C[C@H](O)[C@H](Cc2ccccc2)NC(=O)OCc2cncs2)C(C)C)cs1
inactive: R275C/beta1 0.0641 | R275C/beta4 -0.0726 | R275C/Slo1WT/beta2 0.0476
active: F380Y/beta2Delta -0.548 | F380Y/beta4 -0.505 | [1] -0.199 | R275C -0.232 | R275C/beta2Delta -0.208

C[C@@H]1C[C@H]2[C@@H]3CCC4=CC(=O)C=C[C@]4(C)[C@@]3(F)[C@@H](O)C[C@]2(C)[C@H]1C(=O)CO
active: R275C/beta1 0.178
inactive: F380Y/beta2Delta 0.0651 | F380Y/beta4 0.0601 | [1] 0.0369 | R275C -0.061 | R275C/beta2Delta 0.0622 | R275C/beta4 0.0336 | R275C/Slo1WT/beta2 0.0113

CCN1CC(CCN2CCOCC2)C(c2ccccc2)(c2ccccc2)C1=O (stereo not given)
inactive: F380Y/beta2Delta -0.000818 | F380Y/beta4 0.03 | [1] -0.0552 | R275C -0.0141 | R275C/beta1 -0.00917 | R275C/beta2Delta 0.0055 | R275C/beta4 0.000738 | R275C/Slo1WT/beta2 -0.0334

C#C[C@]1(O)CC[C@H]2[C@@H]3CCc4cc(O)ccc4[C@H]3CC[C@@]21C
inactive: F380Y/beta2Delta -0.0272 | R275C -0.0326 | R275C/beta1 0.0956
active: [1] 0.0947 | R275C/beta2Delta 0.155

CCCc1c(OCCCCc2nn[nH]n2)ccc(C(C)=O)c1O
inactive: R275C 0.0659
active: F380Y/beta2Delta 0.0962 | [1] 0.186 | R275C/beta1 0.282 | R275C/beta2Delta 0.193

c1cnc(N2CCN(Cc3ccc4c(c3)OCO4)CC2)nc1
inactive: F380Y/beta2Delta -0.0184 | [1] 0.0386 | R275C -0.0353 | R275C/beta1 0.0391 | R275C/beta2Delta -0.006

CN1CCN(c2c(F)cc3c(=O)c(C(=O)O)cn4c3c2SCC4)CC1
inactive: F380Y/beta2Delta 0.0235 | F380Y/beta4 -0.00383 | [1] 0.0303 | R275C -0.068 | R275C/beta1 0.019 | R275C/beta2Delta 0.0239 | R275C/beta4 0.00729 | R275C/Slo1WT/beta2 -0.0231

CCC(=O)O[C@]1(C(=O)SCF)[C@H](C)C[C@H]2[C@@H]3C[C@H](F)C4=CC(=O)C=C[C@]4(C)[C@@]3(F)[C@@H](O)C[C@@]21C
inactive: F380Y/beta2Delta 0.0505 | F380Y/beta4 0.0435 | [1] 0.0105 | R275C -0.00436 | R275C/beta1 -0.000971 | R275C/beta2Delta 0.027 | R275C/beta4 0.00493 | R275C/Slo1WT/beta2 0.0478
